Results published in PubChem BioAssay (NCATS).
Inconclusive results are not listed. Entries that show only a call come without a potency. Unmarked numbers belong to inactive results. The source made the active and inactive calls. The call rests on the fitted dose curve; in most records, active means well fitted cell-killing curve with a large enough effect; inconclusive means small, poorly fitted or top-dose-only effect, or effect the other way; inactive means flat fitted curve, though single readings scatter.

system: SKOV3; assay: Primary qHTS to identify gynecologic anti-cancer compounds using libraries of approved drugs and bioactive compounds (AID 1345084); conditions: Gynecologic cancer cell panel viability, ATPlite luminescence, 48 h; series mostly up to 57.5 µM; further: nearly all actives have a fitted effect of over 55% in size
Outline: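 Five-concentration response, 48 h; readout is ATP-driven luciferase luminescence.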

| Compound | Potency | activity change, negative = cytotoxicity |
| --- | --- | --- |
| CC1(O)CCC2C(C(=O)O)=COC(OC3OC(CO)C(O)C(O)C3OC(=O)/C=C/c3ccc(O)cc3)C21 (stereo not drawn) | inactive |  |
| Cn1c(=O)c2nc(/C=C/c3cccc(Cl)c3)n(C)c2n(C)c1=O | inactive |  |
| C=C1CCC2(OC1)OC1CC3C4CC=C5CC(O)CC(O[C@@H]6OC[C@@H](O)[C@H](O)[C@H]6O)C5(C)C4CCC3(C)C1(O)C2C (stereo partly drawn) | inactive |  |
| COc1cc(C/C(=C/NC(C)=O)N(CC(=O)Cc2ccccc2)C(C)=O)cc2c1OCO2 | inactive |  |
| CCOC(=O)c1ccnc(CNCC(=O)N(CC)CCN(C)C)c1 | inactive |  |
| CC(=O)c1c(O)cc2cccc3c2c1CC(C)(O)O3 (stereo not drawn) | inactive |  |
| C/C=C(\C)C(=O)O[C@@H](C)[C@H]1CC[C@]2(O)C3CCC4C[C@@H](OC5CC(OC)C(OC6CC(OC)C(OC7CC(OC)C(OC8OC(C)C(OC9OC(CO)C(O)C(O)C9O)C(OC)C8O)C(C)O7)C(C)O6)C(C)O5)CC[C@]4(C)C3[C@H](O)[C@@H](O)[C@]12C (stereo partly drawn) |  | -4.09% [at 6.55 µM] |
| C/C(=C\CCC(C(=O)O)C1CCC2(C)C3=C(CCC12C)C1(C)CCC(=O)C(C)(C)C1CC3)C(=O)O (stereo not drawn) | inactive |  |
| Cc1cc(C)cc(NC(=O)Cc2ccc(OC(C)(C)C(=O)O)cc2)c1 | inactive |  |
| CC1CC(O)CC(C)(C)C1(O)CCO (stereo not drawn) | inactive |  |
| CC(C)(C)NCC(O)COc1cccc2c1CCCC2=O (stereo not drawn) | inactive |  |
| CC(CCC1C(C(=O)O)=CC(=O)CC1(C)C)O[C@@H]1O[C@H](CO)[C@@H](O)[C@H](O)[C@H]1O (stereo partly drawn) | inactive |  |
| CN1CCC(c2c[nH]c3ccc(NC(=O)c4ccc(F)cc4)cc23)CC1 | inactive |  |
| C=CC(C)(C)C1(CC2NC(=O)C3CCCN3C2=O)C(=O)Nc2cc3c(cc21)C=CC(C)(C)O3 (stereo not drawn) | inactive |  |
| CC1=C2C(=O)C=C(CO)[C@@H]2[C@H]2OC(=O)[C@H](C)[C@@H]2[C@@H](O)C1 | inactive |  |
| NC(=O)c1cccc(-c2cc(O)cc(OC(=O)NC3CCCCC3)c2)c1 | inactive |  |
| CC(=O)O[C@@H]1[C@@H](OC(=O)/C=C/c2ccccc2)[C@H](C)O[C@@H](O[C@H]2[C@@H]3C=CO[C@@H](O[C@@H]4O[C@H](CO)[C@@H](O)[C@H](O)[C@H]4O)[C@@H]3[C@@]3(CO)O[C@@H]23)[C@@H]1OC(C)=O | inactive |  |

| Compound | Potency | activity change, negative = cytotoxicity |
| --- | --- | --- |
| CCOC(=O)c1ccc(N(C)c2csc(-c3ccccc3)n2)cc1 | inactive |  |
| C[C@]12CCC(=O)C=C1[C@@H](O)C[C@@H]1[C@@H]2[C@@H](O)C[C@@]2(C)[C@H]1CC[C@]2(O)C(=O)CO | inactive |  |
| C=C1CC23CC1(O)CCC2C1=CC2OC(=O)C(C)(C2O)C1C3C(=O)O (stereo not drawn) | inactive |  |
| CCOc1c2c(c(OCC)c3ccccc13)C(=O)N(c1ccc(CC(=O)NS(=O)(=O)c3ccccc3)cc1)C2 | inactive |  |
| CCCC(N[C@@H](C)C(=O)N1[C@H](C(=O)O)C[C@@H]2CCCC[C@@H]21)C(=O)OCC (stereo partly drawn) | inactive |  |
| CC(=O)OC[C@]12[C@H](OC(C)=O)C(=O)[C@@H]3[C@@H](OC(C)=O)[C@@]14O[C@@]3(C)COC(=O)c1cccnc1[C@@H](C)[C@H](C)C(=O)O[C@@H]([C@H](OC(C)=O)[C@@H]2OC(C)=O)[C@]4(C)O | inactive |  |
| COCCN(C)Cc1ccc2nc3sc(C(=O)N(C)C4CCCCC4)cn3c2c1 | inactive |  |
| COc1cccc(-c2ccc([C@@H](Oc3cc(-c4ccc(C[C@H](N)C(=O)O)cc4)nc(N)n3)C(F)(F)F)cc2)c1 | inactive |  |
| CO[C@@H](Cc1ccc(OCCc2nc(-c3ccccc3)oc2C)c2ccsc12)C(=O)O | inactive |  |
| O=C(O)[C@H]1CCCC[C@H]1C(=O)N1CCc2ccccc2[C@H]1CN1C(=O)c2ccccc2C1=O | inactive |  |
| CO/N=C(/C(=O)N[C@@H]1C(=O)N2C(C(=O)O)=C(CSC(=O)c3ccco3)CS[C@H]12)c1csc(N)n1 | inactive |  |
| COc1cc(-c2cccc(O)c2)cc2c1OCO2 | inactive |  |
| Cc1c(-c2ccnn2C)cc(C(=O)NCc2ccc(S(C)(=O)=O)cn2)c(=O)n1-c1cccc(C(F)(F)F)c1 | inactive |  |
| CNc1nc(Nc2cnn([C@H]3CCN(C4COC4)C[C@@H]3F)c2Cl)ncc1C(F)(F)F | inactive |  |
| O=C(O)c1cc(O[C@@H]2O[C@H](CO[C@@H]3OC[C@@H](O)[C@H](O)[C@H]3O)[C@@H](O)[C@H](O)[C@H]2O)c2ccccc2c1O | inactive |  |
| CC(C)(O)C1=CCC23COC(C2)C(O)(C(=O)O)CCC13 (stereo not drawn) | inactive |  |
